The whole screen tested about 5,500 compounds, of which about 2,000 (36%) were called active. About 18% were inconclusive and are not listed. Cut-off read from the data, not from the text of the source: active = normalized growth mostly below about 0.91 (no sharp cut-off); inconclusive = no clear call, values can overlap the other calls; inactive = mostly above about 0.92. The list shows a part of the results.
Test: chemical genetic growth profiling, strain panel (AID 1159580);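 note: tested at 20 µM; growth read once vehicle control cultures reached saturation at 30 °C; 1 = growth at the plate median or of vehicle wells; lower values mean less growth of the strain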
Settings: S. cerevisiae deletion strains, growth OD

Measured: normalized growth

COc1cc(C2CC(=S)Nc3ccccc3S2)cc(OC)c1OC (stereo unspecified)
inactive: locus YAR019C, strain CDC15, stronger effect = lower value 0.99 | locus YBL105C, strain PKC1, stronger effect = lower value 0.986 | locus YBR135W, strain CKS1, stronger effect = lower value 0.993 | locus YBR136W, strain MEC1, stronger effect = lower value 0.992 | locus YBR160W, strain CDC28, stronger effect = lower value 1 | locus YDL017W, strain CDC7, stronger effect = lower value 0.998 | locus YDL028C, strain MPS1, stronger effect = lower value 0.981 | locus YDL101C, strain DUN1, stronger effect = lower value 0.987 | locus YDL108W, strain KIN28, stronger effect = lower value 0.978 | locus YDL132W, strain cdc53, stronger effect = lower value 0.999 | locus YDL214C, strain PRR2, stronger effect = lower value 0.923 | locus YDR052C, strain DBF4, stronger effect = lower value 0.995 | locus YDR054C, strain cdc34, stronger effect = lower value 0.986 | locus YDR226W, strain ADK1, stronger effect = lower value 0.99 | locus YDR477W, strain SNF1, stronger effect = lower value 0.969 | locus YER123W, strain YCK3, stronger effect = lower value 0.881 | locus YER133W, strain GLC7, stronger effect = lower value 0.941 | locus YFL009W, strain cdc4, stronger effect = lower value 0.988 | locus YFL029C, strain CAK1, stronger effect = lower value 0.988 | locus YFR003C, strain YPI1, stronger effect = lower value 0.99 | locus YFR019W, strain FAB1, stronger effect = lower value 0.945 | locus YFR028C, strain CDC14, stronger effect = lower value 0.993 | locus YGR040W, strain KSS1, stronger effect = lower value 0.94 | locus YGR052W, strain FMP48, stronger effect = lower value 1.02 | locus YGR092W, strain DBF2, stronger effect = lower value 0.94 | locus YHR030C, strain SLT2, stronger effect = lower value 1.07 | locus YHR079C, strain IRE1, stronger effect = lower value 1.04 | locus YHR082C, strain KSP1, stronger effect = lower value 1.06 | locus YHR205W, strain SCH9, stronger effect = lower value 0.974 | locus YIL147C, strain SLN1, stronger effect = lower value 0.98 | locus YJL095W, strain BCK1, stronger effect = lower value 1.08 | locus YJL128C, strain PBS2, stronger effect = lower value 0.942 | locus YJL157C, strain FAR1, stronger effect = lower value 0.928 | locus YJR016C, strain ILV3, stronger effect = lower value 1 | locus YJR066W, strain TOR1 (second series), stronger effect = lower value 0.937 | locus YJR066W, strain TOR1, stronger effect = lower value 1.08 | locus YKL048C, strain ELM1, stronger effect = lower value 0.975 | locus YKL067W, strain YNK1, stronger effect = lower value 0.946 | locus YKL101W, strain HSL1, stronger effect = lower value 0.951 | locus YKL193C, strain SDS22, stronger effect = lower value 0.994 | locus YKL203C, strain TOR2, stronger effect = lower value 1.03 | locus YLR113W, strain HOG1, stronger effect = lower value 1 | locus YLR133W, strain CKI1, stronger effect = lower value 0.978 | locus YLR403W, strain SFP1, stronger effect = lower value 0.967 | locus YML070W, strain DAK1, stronger effect = lower value 0.914 | locus YMR001C, strain CDC5, stronger effect = lower value 0.993 | locus YMR205C, strain PFK2 (second series), stronger effect = lower value 0.95 | locus YMR277W, strain FCP1, stronger effect = lower value 0.999 | locus YNL006W, strain LST8, stronger effect = lower value 0.994 | locus YNL020C, strain ARK1, stronger effect = lower value 0.961 | locus YNL161W, strain CBK1, stronger effect = lower value 0.995 | locus YNL183C, strain NPR1, stronger effect = lower value 1.06 | locus YNL207W, strain RIO2, stronger effect = lower value 0.987 | locus YNL222W, strain SSU72, stronger effect = lower value 0.974 | locus YNL307C, strain MCK1 (second series), stronger effect = lower value 0.963 | locus YOL078W, strain AVO1, stronger effect = lower value 0.985 | locus YOL136C, strain PFK27, stronger effect = lower value 0.939 | locus YOR061W, strain CKA2, stronger effect = lower value 0.944 | locus YOR119C, strain RIO1, stronger effect = lower value 1.01 | locus YOR231W, strain MKK1, stronger effect = lower value 1.03 | locus YOR329C, strain SCD5, stronger effect = lower value 0.999 | locus YPL031C, strain PHO85, stronger effect = lower value 0.953 | locus YPL153C, strain RAD53, stronger effect = lower value 0.945 | locus YPL204W, strain HRR25, stronger effect = lower value 0.962 | locus YPL209C, strain IPL1, stronger effect = lower value 0.983 | locus YPL256C, strain CLN2, stronger effect = lower value 1.05 | locus YPR025C, strain CCL1, stronger effect = lower value 0.994 | locus YPR106W, strain ISR1, stronger effect = lower value 0.992 | locus YPR111W, strain DBF20, stronger effect = lower value 0.981 | strain NNK1, stronger effect = lower value 0.988 | strain TSCII, stronger effect = lower value 0.999

From PubChem BioAssay AID1159580 (chemical genetic matrix, 2015)
